{"source": "PubChem BioAssay AID686979", "about": "(National Center for Advancing Translational Sciences (NCATS), 2013)", "note": "Where “and” joins values, the source holds several entries; their conditions need not be identical. Equal entries are not always repeated. Hit rate of the full screen: of about 420,000 compounds, about 50,000 (12%) were called active. About 26% were inconclusive and are not listed. The call rests on the fitted dose curve; in most records, active means well fitted inhibition curve with a large enough effect; inconclusive means small, poorly fitted or top-dose-only effect; inactive means flat fitted curve, though single readings scatter. The entries come from a sample that favours actives as a whole. Where a call stands in place of a potency, no number is given. Potency means the concentration at half of the fitted maximal effect."}
{"test": "qHTS for Inhibitors of human tyrosyl-DNA phosphodiesterase 1 (TDP1): qHTS in cells in presence of CPT; further: nearly all actives have a fitted effect of over 55% in size", "conditions": "chicken DT40 Tdp1-/-;hTDP1 cells + 20 nM CPT, ATP luminescence, 48 h; series mostly up to 46.2 µM", "procedure,_shortened": "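Chicken DT40 Tdp1-/- cells complemented with human TDP1, 400 cells/well, exposed to compounds plus 20 nM camptothecin for at least 48 h at 37 C; viability read as ATP content by CellTiter-Glo luminescence.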"}
{"molecule": "CCOc1ccc(S(=O)(=O)c2cn(Cc3ccccc3)c3ccc(OCC)cc3c2=O)cc1", "Potency": "13 µM (active)"}
{"molecule": "O=C(NCc1ccccc1)[C@H]1C[C@@H]1[C@H](NP(=O)(c1ccccc1)c1ccccc1)c1ccccc1", "Potency": "18.4 µM (active)"}
{"molecule": "Cc1cccc(NC(=O)c2ccc(COc3ccccc3[N+](=O)[O-])o2)n1", "Potency": "inactive"}
{"molecule": "CCOc1ccc(S(=O)(=O)Nc2ccc(S(=O)(=O)Nc3cc(OC)ccc3OC)cc2)cc1", "Potency": "inactive"}
{"molecule": "CC(C)CCOc1ccc(C(=O)Nc2cc(S(=O)(=O)N3CCOCC3)ccc2N2CCOCC2)cc1", "Potency": "9.2 µM (active)"}
{"molecule": "Cc1ccc2nc(N(CCN(C)C)C(=O)C3=COCCO3)sc2c1", "Potency": "inactive"}
{"molecule": "NC(=O)N/N=C\\c1cccs1", "Potency": "inactive"}
{"molecule": "Cc1csc(NC(=O)c2ccc(C)s2)n1", "Potency": "inactive"}
{"molecule": "COc1ccccc1N1CCN(S(=O)(=O)c2ccc3c(c2)NC(=O)CS3)CC1", "Potency": "inactive"}
{"molecule": "NC(=O)CSc1nnc(NC(=O)c2ccc3ccccc3c2)s1", "Potency": "inactive"}
{"molecule": "COC(=O)c1ccc(CSc2nnc(NC(C)C)s2)cc1", "Potency": "inactive"}
{"molecule": "COc1ccc(OC)c(NC(=O)/C=C/c2ccc(C)o2)c1", "Potency": "inactive"}
{"molecule": "S=c1[nH]nc(-c2cccnc2)n1/N=C/C(Cl)=C\\c1ccccc1", "Potency": "20.6 µM (active)"}
{"molecule": "O=C(c1ccc2c(=O)n(Cc3ccco3)c(=S)[nH]c2c1)N1CCCC1", "Potency": "inactive"}
{"molecule": "O=C(Nc1nnc(S(=O)(=O)N2CCCCCC2)s1)c1cccc(Br)c1", "Potency": "5.8 µM (active) and 25.9 µM (active)"}
{"molecule": "CC1CCCN(Cc2c(O)ccc3c(=O)c(Oc4ccc(C(C)(C)C)cc4)c(C(F)(F)F)oc23)C1", "note": "(stereo not drawn)", "Potency": "inactive"}
{"molecule": "CCn1c(SCC(=O)c2ccc(Cl)s2)nnc1-c1cccs1", "Potency": "inactive"}
{"molecule": "O=c1c2cccnc2n(Cc2cccc(F)c2)c(=O)n1Cc1ccccc1Cl", "Potency": "14.6 µM (active)"}
{"molecule": "Cc1cc(N)n(-c2ccc(S(=O)(=O)N3CCCC3)cc2[N+](=O)[O-])n1", "Potency": "inactive"}
{"molecule": "C/C=C/C=C/C(=O)O", "Potency": "inactive"}
{"molecule": "CCN(CC)CCCN=C(N)N", "Potency": "inactive"}
{"molecule": "COc1cc(C2NC(=O)NC(c3ccccc3)=C2C(C)=O)c(Br)cc1OCC(N)=O", "note": "(stereo not drawn)", "Potency": "inactive"}
{"molecule": "CSCCC(NC(=O)COc1ccccc1)C(=O)OCCOc1ccc(Br)cc1", "note": "(stereo not drawn)", "Potency": "inactive"}
{"molecule": "CC(Sc1ncnc2c1cnn2-c1ccccc1)C(=O)Nc1ccc(N2CCOCC2)cc1", "note": "(stereo not drawn)", "Potency": "inactive"}
{"molecule": "O=C(Nc1ccc(Cl)c(Cl)c1)N1CC=C(c2ccccc2)CC1", "Potency": "23.1 µM (active)"}
{"molecule": "Cc1cccc(-c2nc(SCc3ccc(Br)cc3)n3[nH]c(=O)cc3n2)c1", "Potency": "16.4 µM (active)"}
{"molecule": "O=C(O)Cc1sc(-c2ccccc2)nc1-c1cccs1", "Potency": "inactive"}
{"molecule": "CC(C)CNC(=O)C1(C)CCCN1C(=O)CSc1ccccc1", "note": "(stereo not drawn)", "Potency": "inactive"}
{"molecule": "CCCCN(C)c1ccc([N+](=O)[O-])cc1", "Potency": "inactive"}
{"molecule": "Cc1ccc(S(=O)(=O)NCC(=O)N(CC(=O)NC(C)(C)C)Cc2cccs2)cc1", "Potency": "inactive"}
{"molecule": "COc1ccc(-c2n[nH]c(C)c2-c2ccc(OC)c(OC)c2)c(O)c1", "Potency": "20.6 µM (active)"}
{"molecule": "FC(F)(F)c1cccc(N/N=C/c2ccccc2)c1", "Potency": "inactive"}
{"molecule": "O=C(Nc1cccc(-n2cnnn2)c1)c1cccnc1", "Potency": "inactive"}
{"molecule": "CCOC(=O)C1CCN(S(=O)(=O)c2ccc3c(c2)N(C)C(=O)CC(=O)N3C)CC1", "Potency": "inactive"}
{"molecule": "CCCS(=O)(=O)NC(=O)C1(C)CCCN(C(=O)c2cccs2)C1", "note": "(stereo not drawn)", "Potency": "inactive"}
{"molecule": "Cn1nc(C(=O)OCC(=O)N(Cc2ccccc2)C(C)(C)C)c2ccccc2c1=O", "Potency": "inactive"}
{"molecule": "CCc1ccc(C(=O)N2CCN(S(=O)(=O)c3sc(C(=O)O)c(C)c3C(=O)O)CC2)cc1", "Potency": "inactive"}
{"molecule": "CCc1ccc(OC(C)C(=O)Nc2ccc(S(=O)(=O)Nc3cc(C)on3)cc2)cc1", "note": "(stereo not drawn)", "Potency": "inactive"}
{"molecule": "CCN(CC)S(=O)(=O)c1ccc2c(c1)c(=O)c(C(=O)N1CCN(c3cccc(Cl)c3)CC1)cn2C", "Potency": "inactive"}
{"molecule": "Cc1c(NC(=O)/C=C/C(=O)O)cccc1[N+](=O)[O-]", "Potency": "inactive"}
{"molecule": "CC(=O)c1c(OCC(=O)N(C)C2CCCCC2)ccc2c(C)cc(=O)oc12", "Potency": "inactive"}
{"molecule": "CCCCN(C)CCCNC(=O)c1cc(-c2cccs2)nc2ccccc12", "Potency": "29.1 µM (active)"}
{"molecule": "CCn1ccnc1CN(C)C(=O)c1ccc2nc(Cc3ccc(OC)cc3)oc2c1", "Potency": "inactive"}
{"molecule": "O=C(Cc1ccc(NC(=O)C2CCCN(C(=O)C3CCCCC3)C2)cc1)Nc1cccc(C(=O)N2CCCCC2)c1", "note": "(stereo not drawn)", "Potency": "inactive"}
{"molecule": "CCOc1cc(/C=C2\\C(=N)N3N=C(C)SC3=NC2=O)ccc1OCCOc1ccccc1", "Potency": "inactive"}
{"molecule": "Cc1cccc(C)c1NC(=O)CNC(=O)C1CCCC1", "Potency": "inactive"}
{"molecule": "COCC(C)NC(=O)CSc1nc2nn(-c3ccccc3)c(=O)c-2c2n1CCCCC2", "note": "(stereo not drawn)", "Potency": "inactive"}
{"molecule": "Cc1[nH]nc(-c2ccc(OCc3cnn(-c4ccccc4)c3)cc2O)c1Oc1ccc(Cl)cc1", "Potency": "18.4 µM (active)"}
{"molecule": "O=C(Nc1cccnc1)c1cc(Cl)ccc1Cl", "Potency": "inactive"}
{"molecule": "O=C(O)Cc1ccc(NC(=O)Nc2cccc3ccccc23)cc1", "Potency": "inactive"}
{"molecule": "COc1ccc(/C=C/c2noc(-c3ccccc3O)n2)cc1OC", "Potency": "inactive"}
{"molecule": "COc1ccc(CNC(=O)C2CCN(C(=O)c3ccco3)CC2)cc1", "Potency": "inactive"}
{"molecule": "O=C(c1ccncc1)c1ccc([N+](=O)[O-])cc1", "Potency": "inactive"}
{"molecule": "CCC(=O)Nc1ccc(C(=O)Nc2ccc3c(c2)C(=O)N(CC2CCCO2)C3=O)cc1", "note": "(stereo not drawn)", "Potency": "inactive"}
{"molecule": "NC(=O)CC[C@@H]1NC(=O)[C@@H]2CCCN2C(=O)c2cc([N+](=O)[O-])cc(F)c2NCCC[C@@H](C(N)=O)NC1=O", "Potency": "inactive"}
{"molecule": "NC(CSC1(c2ccccc2)c2ccccc2-c2ccccc21)C(=O)O", "note": "(stereo not drawn)", "Potency": "inactive"}
{"molecule": "O=C(COC(=O)c1ncc(Cl)c(Cl)c1Cl)NNC(=O)c1ccccc1", "Potency": "inactive"}
{"molecule": "COc1ccccc1CNC(=O)COC(=O)CNS(=O)(=O)c1ccc(NC(C)=O)cc1", "Potency": "inactive"}
{"molecule": "Clc1ccc(Nc2ccc3ccccc3n2)cc1", "Potency": "inactive"}
{"molecule": "Cc1cccc(C)c1NC(=O)CCS(=O)(=O)c1cccc2nsnc12", "Potency": "inactive"}
{"molecule": "C=C1C=C(C(F)F)n2ncc(C(=O)NCCc3ccccc3OC)c2N1", "Potency": "15.8 µM (active)"}
{"molecule": "CCN1/C(=C\\c2ccc3ccccc3[n+]2CC)Sc2cc(C)ccc21", "Potency": "0.184 µM (active)"}
{"molecule": "COc1cccc(NC(=O)COc2cc(C)cc3oc(=O)cc(C)c23)c1", "Potency": "inactive"}
{"molecule": "Cc1ccc2c(c1)N(CC(=O)NCC1CCCO1)C(=O)CO2", "note": "(stereo not drawn)", "Potency": "inactive"}
{"molecule": "Cc1nc2cc(NCc3cccs3)ccc2n1C", "Potency": "inactive"}
{"molecule": "Cc1cccc(C)c1NC(=O)c1ccc(CN2CCc3ccccc3C2)cc1", "Potency": "20.6 µM (active)"}
{"molecule": "Oc1ccccc1C=NC1CCCCC1N=Cc1ccccc1O", "note": "(stereo not drawn)", "Potency": "inactive"}
{"molecule": "Cc1cc(-c2ccccc2)nc(N2CCC(C(=O)NC34CC5CC(CC(C5)C3)C4)CC2)n1", "Potency": "inactive"}
